Source: PubChem BioAssay (National Center for Advancing Translational Sciences (NCATS))
This is a sample that favours compounds with a hit; in the whole collection about 2.8% have one here.
Pol iota inh: inhibitors of human DNA polymerase iota | Potency, µM (titrated, usually from 115 µM), for the others: at the highest dose activity, negative = inhibition, most hits filed as inhibitors | Q9UNA4 | AID 588590 | Pol iota fluorescent replication assay, 10 min | actives 1% (n = 390,000); note: potency is the fitted concentration of half-maximal effect
Target sequence (Q9UNA4 whole entry, looked up): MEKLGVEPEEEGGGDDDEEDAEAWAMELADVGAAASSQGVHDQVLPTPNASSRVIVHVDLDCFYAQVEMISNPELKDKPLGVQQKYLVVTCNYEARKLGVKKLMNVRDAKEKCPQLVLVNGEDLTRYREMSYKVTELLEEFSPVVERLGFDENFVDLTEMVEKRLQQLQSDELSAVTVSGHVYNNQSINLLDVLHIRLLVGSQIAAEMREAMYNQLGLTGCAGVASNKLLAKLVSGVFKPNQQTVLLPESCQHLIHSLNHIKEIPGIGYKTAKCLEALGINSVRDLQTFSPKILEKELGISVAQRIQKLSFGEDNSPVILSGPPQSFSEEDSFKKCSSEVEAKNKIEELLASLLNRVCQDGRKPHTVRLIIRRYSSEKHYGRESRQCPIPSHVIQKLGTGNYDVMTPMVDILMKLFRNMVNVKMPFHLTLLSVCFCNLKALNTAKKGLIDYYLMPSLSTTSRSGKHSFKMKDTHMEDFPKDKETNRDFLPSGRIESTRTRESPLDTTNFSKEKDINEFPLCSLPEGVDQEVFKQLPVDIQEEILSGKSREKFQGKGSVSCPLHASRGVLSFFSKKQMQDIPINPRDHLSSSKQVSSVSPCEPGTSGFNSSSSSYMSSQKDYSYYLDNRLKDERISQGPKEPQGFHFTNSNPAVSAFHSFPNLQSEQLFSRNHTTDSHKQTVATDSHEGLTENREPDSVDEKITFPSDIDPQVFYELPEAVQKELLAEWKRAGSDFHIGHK
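Pol iota at 10 nM preincubated 15 min with compounds at room temperature; reaction started with fluorescent substrate, 50 nM final. Fluorescence read kinetically at 0 and 10 min; buffer-only wells as negative control.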
POLB inh: inhibitors of human DNA polymerase beta; P06746; actives 1.3% (n = 340,000); AID 485314; Pol beta primer extension/strand displacement, fluorescence kinetic; Potency, µM (doses to about 114 µM), for inactives: at the top dose activity change, negative = inhibition, usual class: inhibitors; note: potency is the fitted concentration of half-maximal effect; % is set by controls: 0 for no effect and ±100 for the full control effect
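Kinetic readout of DNA synthesis with strand displacement by Pol beta. Compound and 10 nM enzyme sit 15 min at room temperature; 50 nM substrate starts the reaction, read immediately and at 10 min.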
PI4K2A inh: PI4K2A (human) kinase inhibition. Q9BTU6. purified PI4K2A, ADP-Glo luminescence, 1 h; hits give low values. activity change, negative = inhibition, % at 76.9 µM. actives 0.13% (n = 420,000). AID 1346378; in the data active = activity change below about -50%; inconclusive = mostly about -30% to -49%;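 note: -100% = wells without enzyme as full effect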
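ADP-Glo luminescence measured ADP generated by PI4K2A enzyme (4 ug/mL before mixing) with 1.2 mM PI substrate (pre-mix) and 300 microM ATP (pre-mix). Tris pH7.5 buffer with MgCl2, Triton X-100; 1 h reaction at ambient temperature.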
Pol kappa inh: DNA polymerase kappa (human) inhibition | actives 0.53% (n = 400,000) | Potency, µM (series often up to 107 µM), inactives show top-dose activity, negative = inhibition, hits mostly inhibitors | Q9UBT6 | AID 588579 | purified Pol kappa, fluorescent DNA synthesis assay, 10 min; note: potency is the fitted concentration of half-maximal effect; % is set by controls: 0 for no effect and ±100 for the full control effect
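Fluorescent qHTS in 1536-well format: enzyme (10 nM) and compound sat 15 min at room temperature before 50 nM substrate (final) was added. Signal taken at 0 and 10 min; no-enzyme buffer wells were negative controls.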
Pol eta inh: DNA polymerase eta (human) inhibition; recombinant Pol eta, fluorescent DNA replication assay; Potency, µM (series often up to 114 µM), for the others: at the highest dose activity change, negative = inhibition, usual class: inhibitors; Q9Y253; AID 588591; actives 1.2% (n = 390,000); note: potency is the fitted concentration of half-maximal effect; % is set by controls: 0 for no effect and ±100 for the full control effect
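Pol eta at 10 nM preincubated with compounds 15 min at room temperature; reaction started with fluorescent substrate (50 nM final) and read kinetically at 0 and 10 min.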
PI5P4K alpha inh: inhibitors of human PI5P4K alpha; PI5P4Kalpha enzyme, ADP-Glo luminescence, 60 min; hits give low values; max response, %; actives 1.2% (n = 330,000); AID 652105; active = max response of -50% or lower; inconclusive = between -30% and -50%; inactive = -30% or higher; note: value at the top dose of about 77 µM; % is set by controls: 0 for no effect and ±100 for the full control effect
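Reactions run in 0.038 M HEPES pH 7.4, 0.28 mM EGTA, 0.1% CHAPS and 5% DMSO, with PI5P4Kalpha, substrate, compound and 5 microM ATP final, one hour at room temperature. Readout is ADP-Glo luminescence.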
* hit, by the source's call; [ ] = remark or other dose. Unless noted, calls come from the whole dose curve; as a rule, active = well fitted inhibition curve with a large enough effect; inconclusive = small, poorly fitted or top-dose-only effect, or another doubt; inactive = no such curve, though single readings can be large or run the other way.

NC(=N\N=Cc1ccco1)/C(N)=N/N=Cc1ccco1 was read as Pol iota inh inconclusive, PI4K2A inh -9.8, Pol kappa inh -38.7%, Pol eta inh 44.7µM* and PI5P4K alpha inh -26.9.
Screening Cc1nc2scc(-c3ccccc3)c2c(=O)n1N=C1C=CC(=O)C=C1 returned Pol iota inh inconclusive, POLB inh 1.9%, PI4K2A inh -7.7, Pol kappa inh -12.5%, Pol eta inh -3.4% and PI5P4K alpha inh -101.4*.
Screening Cc1ccc(NC(=O)c2cc(NC(=O)/C=C\C(=O)O)ccc2N2CCCCC2)cc1 returned Pol iota inh -25.2%, POLB inh inconclusive, PI4K2A inh -2.5, Pol kappa inh -2.3%, Pol eta inh -2.4% and PI5P4K alpha inh -69.0*.
Screening Cn1c(SCC(=O)Nc2ccc(C(=O)O)cc2)nc2scc(-c3ccccc3Cl)c2c1=O returned Pol iota inh -13.6%, PI4K2A inh 1.4, Pol kappa inh -16.6%, Pol eta inh -0.2% and PI5P4K alpha inh -70.7*.
Screening Cc1ccc2c(CC(=O)Nc3sccc3C(N)=O)coc2c1 returned Pol iota inh 79.4µM*, POLB inh 2.2%, PI4K2A inh -6.2, Pol kappa inh -29.1%, Pol eta inh inconclusive and PI5P4K alpha inh -6.8.
Screening COc1cc(C(=O)Nc2nc3ccc(S(C)(=O)=O)cc3s2)cc(OC)c1C returned Pol iota inh 38.0%, POLB inh -9.1%, PI4K2A inh -2.8, Pol kappa inh -6.2%, Pol eta inh 4.3% and PI5P4K alpha inh -11.8.
Screening Cc1[nH][nH]c(=O)c1C(c1ccc(-c2ccc(Cl)c(Cl)c2)o1)c1c(C)[nH][nH]c1=O returned Pol iota inh 3.55µM*, POLB inh -13.4%, PI4K2A inh inconclusive, Pol kappa inh 1.4%, Pol eta inh inconclusive and PI5P4K alpha inh -18.0.
For O=C(NC1CCCCC1)C(c1ccc(C(F)(F)F)cc1)n1c(=O)c(-c2ccco2)nc2ccccc21 (stereo not drawn) the results were PI4K2A inh -8.7 and PI5P4K alpha inh -75.2*.
COc1ccc(S(=O)(=O)NCc2cccnc2)cc1NC(=O)c1ccccc1C was read as Pol iota inh 39.8µM*, PI4K2A inh -5.2, Pol kappa inh -27.6%, Pol eta inh inconclusive and PI5P4K alpha inh -72.9*.
For O=C(NN=Cc1ccc(O)cc1)c1ccccc1NS(=O)(=O)c1cccs1 the results were Pol iota inh -12.9%, PI4K2A inh -4.4, Pol kappa inh -2.6%, Pol eta inh -17.8% and PI5P4K alpha inh -3.7.
For Cc1ccc(C)c(NS(=O)(=O)c2cc(C(=O)Nc3ccccc3-c3ccccc3)ccc2C)c1 the results were Pol iota inh 18.8%, POLB inh -11.6%, PI4K2A inh -4.8, Pol kappa inh -6.9% and Pol eta inh -15.8%.
`CCN(Cc1cccs1)c1ncnc2ccc(-c3ccc4c(c3)OCO4)cc12` gave PI4K2A inh -12.0.
COc1ccc(OC)c(NC(=O)CS(=O)(=O)Cc2nc(-c3ccc(C)cc3)oc2C)c1 was read as Pol iota inh 47.8%, POLB inh 0.9%, PI4K2A inh -1.6, Pol kappa inh -10.5% and Pol eta inh 0.5%.
Screening CCOc1ccccc1NC(=O)CCS(=O)(=O)c1ccc(OC)cc1 returned Pol iota inh -2.5%, POLB inh 12.8%, PI4K2A inh -5.3, Pol kappa inh -6.5%, Pol eta inh -4.6% and PI5P4K alpha inh -6.1.
COC(=O)CC1C(C)(C)C(OC(C)=O)C2CC3C4CC(=O)OC(c5ccoc5)[C@]4(C)CCC3[C@@]1(C)C2=O (stereo partly drawn) was read as Pol kappa inh -10.4%[60.1 µM].
CCCC(NC(=O)Cc1c(C)c2cc3c(C)c(C)oc3c(C)c2oc1=O)C(=O)N[C@@H](Cc1ccccc1)C(=O)O (stereo partly drawn) was read as Pol iota inh inconclusive, POLB inh 28.2µM*, PI4K2A inh -2.2, Pol kappa inh inconclusive, Pol eta inh inconclusive and PI5P4K alpha inh -5.5.
Screening COc1ccc(/C=N/NC(=O)c2cccc(Br)c2)cc1Cn1cc(Cl)cn1 returned Pol iota inh -17.2%, POLB inh -2.6%, PI4K2A inh 0.9, Pol kappa inh -0.3%, Pol eta inh -5.2% and PI5P4K alpha inh -10.8.
